Data published in PubChem BioAssay (NCI).
About 79,000 compounds went through this panel and 15% of them were active in at least one assay; those are over-represented in the sample as a whole. Active and inactive are the calls of the source. Cut-off read from the data, not from the text of the source: active = growth inhibition above about 70%; inactive = the rest. Where a SMILES comes first, the peptide text is derived from it. [ ]: non-standard residue; d: D form. Nva = CCC[CH](N)C(=O)O

Experiment: NCI Yeast Anticancer Drug Screen. Data for the mlh1 rad18 strain (AID 175)
Details: S. cerevisiae mlh1 rad18 strain growth inhibition; at 50.0 µM; stronger effect = higher value
In short: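 A repair-deficient yeast strain is exposed to test compound, and growth is scored relative to vehicle-treated controls.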

Compound	growth inhibition
O=[N+]([O-])c1ccc(-c2ccc(-c3csc(Nc4ccccc4)n3)o2)cc1	90.5% (active)
C1=C(C2=C[P+](c3ccccc3)(c3ccccc3)C=C(c3ccccc3)O2)OC(c2ccccc2)=C[P+]1(c1ccccc1)c1ccccc1	18.3% (inactive)
Cc1ccc(C2C(O)=C(c3ccccc3)Sc3ccc(C)cc32)cc1 (stereo not given)	31.4% (inactive)
CCc1n[nH]c(CC)c1CCCCCCOc1ccc(OC)cc1Cl	93.7% (active)
C=C1CC[C@H]2C(C)=CC[C@@H]3[C@H](OC(=O)[C@H]3CN3CCN(c4ccc(C)c([N+](=O)[O-])c4)CC3)[C@@H]12	47.8% (inactive)
C(CCCCCN1CCCCC1)CCCCN1CCCCC1	6.85% (inactive)
CN(Cc1cnc2nc(N)nc(N)c2n1)c1ccc(C(=O)NC(CCC(=O)O)C(=O)O)cc1C(F)(F)F (stereo not given)	56.9% (inactive)
CC(C(=O)O)C(N)C(=O)O (stereo not given)	99.5% (active)
CCCCCCCCCCN(CCCCCCCCCC)C1CC(OC2CC(O)(C(O)CO)Cc3c(O)c4c(c(O)c32)C(=O)c2c(OC)cccc2C4=O)OC(C)C1O (stereo not given)	90.5% (active)
COc1ccc(OCC(O)CN2CCN(c3cccc(Cl)c3)CC2)cc1 (stereo not given)	69.9% (inactive)
O=C(O)c1ccccc1C(=O)c1ccc2c(c1)Cc1ccccc1-2	76% (active)
Cc1cc(C2c3ccccc3-c3ccccc32)cc(C)c1O	98.5% (active)
CC(C)(C)c1cc(Cl)c(O)c(Cc2cc(C(C)(C)C)cc(Cl)c2O)c1	70.5% (active)
COc1cccc(/C=C/C(C)=O)c1OC	37.5% (inactive)
Cc1nc2c(cnn2C)cc1CCc1ccccc1	23.6% (inactive)
O=C1C(C(O)(C(F)(F)Cl)C(F)(F)Cl)CCCC1C(O)(C(F)(F)Cl)C(F)(F)Cl (stereo not given)	99.6% (active)
C=CCNCCC1CCCCCC1	96.5% (active)
CCCC(N)C(=O)NC(C(=O)O)C(C)C (stereo not given) (H-[Nva]-Val-OH; configuration not given here)	8.4% (inactive)
Cc1cc(N)c2cc(NC(=O)Nc3ccc4nc(C)cc(N)c4c3)ccc2n1	98.5% (active)
COc1ccc(N=Cc2ccccc2O)cc1	-26.1% (inactive)

Compound	growth inhibition
Cc1cc(Br)c2ccccc2c1N	90.2% (active)
c1ccc(-c2cc(Nc3ccc4c(c3)OCO4)c3cc(C4CCCCC4)ccc3n2)cc1	98.2% (active)
CCCCCCCCc1cc[n+](C2=C([O-])c3ccccc3C(=O)C2=O)cc1	98.2% (active)
CCCCCCCCCCCc1nnc(N)o1	96.8% (active)
O=C1OC(OCC#CCOC2OC(=O)C(Cl)=C2Cl)C(Cl)=C1Cl (stereo not given)	99.5% (active)
O=S(=O)(O)CC[S][Sn]([S]CCS(=O)(=O)O)([c]1ccccc1)[c]1ccccc1 (tested in a mixture with another compound)	90.7% (active)
CC(C)NC(=O)OCCS(=O)c1c(Cl)c(Cl)nn1C (stereo not given)	99% (active)
CN1N=C2c3ccccc3CC[C@H]2C1c1cccc(O)c1 (stereo not given in full)	35.9% (inactive)
O=C1CSC(=S)N1/N=C/c1ccc(Cl)c([N+](=O)[O-])c1	61.2% (inactive)
O=C(O)CCCCCCCCC(=O)CCl	99.2% (active)
O=C(NC1CCN(Cc2ccccc2)CC1)c1ccccc1I	80.8% (active)
Cc1ccc(Nc2nc3c(s2)C(=O)c2ccccc2C3=O)cc1	97.7% (active)
O=C(/C=C/c1ccccc1)c1cc2c(cc1O)OCO2	31.5% (inactive)
O=[N+]([O-])c1ccc(Sc2ccc([N+](=O)[O-])o2)o1	99.1% (active)
CCCCCCCCN(CCCCCCCC)CC(O)c1cc(OCC)nc2ccccc12 (stereo not given)	96.8% (active)
CC(O)CCc1nc2ccccc2[nH]1 (stereo not given)	11.7% (inactive)
CCCCCCCCCCCCCCCCSC(=NC)NC	98.7% (active)
O=C(O)CCC(O)=C1S(=O)(=O)OCCOS1(=O)=O	8.3% (inactive)
CCCCCCCCCCCCCCCCN	98.7% (active)
COC1=C(Br)C(=O)N/C1=C(\OC)c1ccccc1	6.15% (inactive)
